# Assays:
# [1] = biological target: Calcium/calmodulin-dependent protein kinase type 1 (Homo sapiens) (UniProt Q14012); details: at 1 µM
# [2] = biological target: Calcium/calmodulin-dependent protein kinase type 1 (Homo sapiens) (UniProt Q14012); details: at 10 µM
# [3] = biological target: Calcium/calmodulin-dependent protein kinase type II subunit beta (Homo sapiens) (UniProt Q13554); details: at 10 µM
# [4] = biological target: Calcium/calmodulin-dependent protein kinase type II subunit gamma (Homo sapiens) (UniProt Q13555); details: at 1 µM
# Chain of Calcium/calmodulin-dependent protein kinase type II subunit gamma (Homo sapiens) (Q13555 whole entry): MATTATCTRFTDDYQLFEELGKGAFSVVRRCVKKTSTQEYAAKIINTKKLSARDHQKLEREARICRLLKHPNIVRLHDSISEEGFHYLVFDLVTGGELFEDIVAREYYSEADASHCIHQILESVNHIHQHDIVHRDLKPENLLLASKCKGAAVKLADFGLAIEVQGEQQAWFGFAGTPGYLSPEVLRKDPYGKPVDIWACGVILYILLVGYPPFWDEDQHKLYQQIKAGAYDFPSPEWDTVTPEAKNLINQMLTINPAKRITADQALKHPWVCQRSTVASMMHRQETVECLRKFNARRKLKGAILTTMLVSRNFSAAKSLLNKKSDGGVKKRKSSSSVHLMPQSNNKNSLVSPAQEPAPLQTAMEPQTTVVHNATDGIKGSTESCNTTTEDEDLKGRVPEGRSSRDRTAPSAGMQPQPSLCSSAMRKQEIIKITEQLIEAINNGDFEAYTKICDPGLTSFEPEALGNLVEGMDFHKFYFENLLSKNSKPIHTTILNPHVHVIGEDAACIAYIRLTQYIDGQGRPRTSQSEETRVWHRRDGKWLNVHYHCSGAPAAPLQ
# [5] = biological target: Calcium/calmodulin-dependent protein kinase type II subunit gamma (Homo sapiens) (UniProt Q13555); details: at 10 µM
# [6] = biological target: Calcium/calmodulin-dependent protein kinase type II subunit delta (Homo sapiens) (UniProt Q13557); details: at 1 µM
# Chain of Calcium/calmodulin-dependent protein kinase type II subunit delta (Homo sapiens) (Q13557 whole entry): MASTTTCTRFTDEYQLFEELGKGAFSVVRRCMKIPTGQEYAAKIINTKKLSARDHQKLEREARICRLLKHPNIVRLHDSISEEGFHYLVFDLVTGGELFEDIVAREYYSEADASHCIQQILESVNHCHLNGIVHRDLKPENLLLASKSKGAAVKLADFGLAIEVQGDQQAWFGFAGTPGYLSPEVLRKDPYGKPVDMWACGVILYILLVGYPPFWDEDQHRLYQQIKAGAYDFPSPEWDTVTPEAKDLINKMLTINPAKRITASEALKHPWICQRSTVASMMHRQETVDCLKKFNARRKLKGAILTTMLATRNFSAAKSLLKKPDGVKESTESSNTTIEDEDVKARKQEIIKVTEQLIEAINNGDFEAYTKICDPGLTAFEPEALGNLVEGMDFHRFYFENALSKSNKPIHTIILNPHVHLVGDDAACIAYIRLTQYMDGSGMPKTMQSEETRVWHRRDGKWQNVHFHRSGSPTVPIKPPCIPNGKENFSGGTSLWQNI
# [7] = biological target: Calcium/calmodulin-dependent protein kinase type II subunit delta (Homo sapiens) (UniProt Q13557); details: at 10 µM
# [8] = biological target: T1, Calcium/calmodulin-dependent protein kinase type IV (Homo sapiens) (UniProt Q16566); details: at 1 µM
# T1 sequence (whole entry): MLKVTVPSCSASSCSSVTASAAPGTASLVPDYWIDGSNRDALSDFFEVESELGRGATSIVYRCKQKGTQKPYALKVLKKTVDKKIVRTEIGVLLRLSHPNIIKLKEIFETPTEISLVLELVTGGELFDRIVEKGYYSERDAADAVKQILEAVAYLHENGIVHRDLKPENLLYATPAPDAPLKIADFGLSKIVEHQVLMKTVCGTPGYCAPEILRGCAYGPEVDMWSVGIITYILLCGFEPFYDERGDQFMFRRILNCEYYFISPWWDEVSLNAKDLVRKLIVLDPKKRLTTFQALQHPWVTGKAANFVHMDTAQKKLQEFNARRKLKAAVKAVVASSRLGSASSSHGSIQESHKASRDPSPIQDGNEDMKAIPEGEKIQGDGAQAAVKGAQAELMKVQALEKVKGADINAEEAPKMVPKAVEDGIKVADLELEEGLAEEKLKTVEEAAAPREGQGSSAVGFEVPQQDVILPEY
# [9] = biological target: T1, Calcium/calmodulin-dependent protein kinase type IV (Homo sapiens); details: at 10 µM
# [10] = biological target: Calcium/calmodulin-dependent protein kinase type II subunit beta (Homo sapiens) (UniProt Q13554); details: at 1 µM
# Chain of Calcium/calmodulin-dependent protein kinase type II subunit beta (Homo sapiens) (Q13554 whole entry): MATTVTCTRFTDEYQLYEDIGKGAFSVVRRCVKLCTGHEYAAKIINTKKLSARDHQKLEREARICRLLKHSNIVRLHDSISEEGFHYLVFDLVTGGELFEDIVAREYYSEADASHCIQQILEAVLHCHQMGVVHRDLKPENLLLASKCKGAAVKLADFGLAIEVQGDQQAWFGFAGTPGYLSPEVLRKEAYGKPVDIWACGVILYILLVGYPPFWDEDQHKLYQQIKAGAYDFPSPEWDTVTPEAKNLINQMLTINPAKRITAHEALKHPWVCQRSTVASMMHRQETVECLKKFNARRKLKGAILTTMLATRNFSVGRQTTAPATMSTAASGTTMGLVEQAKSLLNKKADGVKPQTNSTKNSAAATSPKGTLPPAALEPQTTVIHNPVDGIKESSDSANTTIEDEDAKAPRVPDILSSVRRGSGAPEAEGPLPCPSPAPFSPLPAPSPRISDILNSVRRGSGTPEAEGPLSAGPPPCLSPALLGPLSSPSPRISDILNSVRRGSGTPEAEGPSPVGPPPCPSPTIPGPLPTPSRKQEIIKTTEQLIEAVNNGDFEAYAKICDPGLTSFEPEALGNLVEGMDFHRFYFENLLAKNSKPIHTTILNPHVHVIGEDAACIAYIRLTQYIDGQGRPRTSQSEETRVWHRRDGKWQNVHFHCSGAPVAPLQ
# Chain of Calcium/calmodulin-dependent protein kinase type 1 (Homo sapiens) (Q14012 whole entry, looked up): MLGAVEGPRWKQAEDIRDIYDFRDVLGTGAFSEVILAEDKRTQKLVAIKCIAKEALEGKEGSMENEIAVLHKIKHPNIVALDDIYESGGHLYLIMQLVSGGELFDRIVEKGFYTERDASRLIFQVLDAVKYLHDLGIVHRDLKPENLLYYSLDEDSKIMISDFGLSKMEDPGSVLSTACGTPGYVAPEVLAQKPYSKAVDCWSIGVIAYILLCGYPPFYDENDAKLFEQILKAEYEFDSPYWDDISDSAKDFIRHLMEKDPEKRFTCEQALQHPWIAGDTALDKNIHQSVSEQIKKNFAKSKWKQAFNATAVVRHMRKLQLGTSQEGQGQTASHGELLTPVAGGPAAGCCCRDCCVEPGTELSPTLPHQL
Compound,residual activity [1] [%],residual activity [2] [%],residual activity [3] [%],residual activity [4] [%],residual activity [5] [%],residual activity [6] [%],residual activity [7] [%],residual activity [8] [%],residual activity [9] [%],residual activity [10] [%]
CC(C)(C)c1nc2c3ccc(F)cc3c3c(=O)[nH]ccc3c2[nH]1,60,9,33,21,3,24,11,1,0,
O=C(c1ccccc1)c1ccc(N2CCOCC2)cc1O,95,98,71,,78,100,76,111,,
COc1cc2nccc(Oc3ccc(NC(=O)Nc4cc(C)on4)c(Cl)c3)c2cc1OC,105,41,69,108,70,102,,123,54,97
O=C1Cc2c([nH]c3ccc(Br)cc23)-c2ccccc2N1,94,74,57,,,58,16,,,81
CCCCc1c(-c2ccc(OC)cc2)[nH]c2nccnc12,109,86,84,64,26,73,42,112,,82
O=c1cc(N2CCNCC2)oc2c(-c3ccccc3)cccc12,105,80,84,104,88,101,77,,87,91
O=C(c1cc2cc(O)ccc2[nH]1)c1cc2cc(O)ccc2[nH]1,,37,14,30,2,23,4,114,76,53
N#C/C(=C1/Nc2ccccc2S1)c1ccnc(NCCc2cccnc2)n1,,,25,80,21,83,24,88,34,
O=C(Nc1nc2ccccc2n1CCN1CCOCC1)c1cccc([N+](=O)[O-])c1,,,83,,76,103,85,115,53,83
O=C1Cc2c([nH]c3ccc([N+](=O)[O-])cc23)-c2ccccc2N1,,,76,24,,32,20,,,61
N#Cc1c(NC(=O)c2cccc3ccccc23)sc2c1CCCC2,,,81,,97,,88,,87,94
Nc1nc(Nc2ccc(S(N)(=O)=O)cc2)nn1C(=O)c1c(F)cccc1F,,60,43,73,19,75,31,,64,
Nc1nccc(-c2c(-c3ccc(F)cc3)ncn2C2CCNCC2)n1,,,55,,62,100,56,,,
COc1cc2nccc(Oc3ccc(NC(=S)NC(=O)c4ccccc4C)cc3)c2cc1OC,,75,66,,,,85,121,84,79
Cc1cc(C)c(/C=C2\C(=O)Nc3ccccc32)[nH]1,,,,32,-1,38,9,104,60,
O=C1Nc2ccccc2/C1=C\c1c(Cl)[nH]c2ccccc12,,51,25,,39,87,34,,,
CC(C)[C@H](CO)Nc1nc(Nc2cc(N)cc(Cl)c2)c2ncn(C(C)C)c2n1,,,58,76,20,80,24,96,33,92
Oc1cccc(-c2nc(N3CCOCC3)c3oc4ncccc4c3n2)c1,,,90,98,66,,,,75,
CN(C)S(=O)(=O)c1ccc2c(c1)/C(=C/c1cc3c([nH]1)CCCC3)C(=O)N2,,94,59,17,12,18,13,89,98,71

Compound,residual activity [1] [%],residual activity [2] [%],residual activity [3] [%],residual activity [4] [%],residual activity [5] [%],residual activity [6] [%],residual activity [7] [%],residual activity [8] [%],residual activity [9] [%],residual activity [10] [%]
CN([C@@H](Cc1ccc(OS(=O)(=O)c2cccc3cnccc23)cc1)C(=O)N1CCN(c2ccccc2)CC1)S(=O)(=O)c1cccc2cnccc12,,,78,,,99,,,,100
COc1ccc(CNC(=O)Nc2ncc([N+](=O)[O-])s2)cc1,,72,,,,,,,,
NC(=O)c1ccc(-c2nc(-c3ccc4c(c3)OCCO4)c(-c3ccccn3)[nH]2)cc1,91,73,88,,,100,98,,,
O=C1NC(=O)C(c2c[nH]c3ccccc23)=C1c1c[nH]c2ccccc12,,57,13,40,4,28,4,100,54,68
O=c1cc(N2CCOCC2)oc2c(-c3ccccc3)cccc12,,55,79,,,,,,,
N#C/C(=C\c1ccc(O)c(O)c1)C(=O)NCc1ccccc1,,87,89,,,,,121,84,
CCCC(=O)Oc1ccc2[nH]c(C(=O)c3cc4ccccc4[nH]3)cc2c1,,89,85,99,102,,83,,53,86
COc1ccc(COc2ccc(Cc3cnc(N)nc3N)cc2OC)cc1,,76,,,,,,130,,
Fc1ccc(-c2nc3n(c2-c2ccncc2)CCS3)cc1,,,95,,,,,,,100
O=C1C(Cl)=C(N2C(=O)CCC2=O)C(=O)c2ccccc21,,78,86,,,97,99,,10,90
CCCCc1c(-c2ccc(O)cc2)[nH]c2nccnc12,,71,51,,,62,22,,,77
CCOc1nc(NC(=O)Cc2cc(OC)ccc2OC)cc(N)c1C#N,,78,,,,,,,,
COc1cc2c(cc1OC)-c1n[nH]c(Nc3cccc(F)c3)c1C2,,,56,99,60,,,,,
CCN1/C(=C/C(C)=O)Sc2ccc(OC)cc21,,,70,,,,,,,
COc1ccc(Cl)cc1NC(=O)Nc1cc(C)nc2ccccc12,,,72,,,,,,,88
O=S(=O)(NCCNC/C=C/c1ccc(Br)cc1)c1cccc2cnccc12,,,29,100,41,,35,,,76
CSc1nc(-c2ccc(F)cc2)c(-c2ccnc(NC(C)c3ccccc3)c2)[nH]1 (stereo not drawn),,87,75,98,83,102,83,,92,
CCOC(=O)c1c(C)[nH]c(/C=C2\C(=O)Nc3ccccc32)c1C,,77,93,77,48,79,59,,,98
